Activity calls are given as the source filed them.
Columns and labels:
[1] = test system: Human papillomavirus type 1a protein E7 (residues 44-93); test: HPV1a E7 fragment binders on microarrays, primary screen, biochemical, small-molecule microarray, residues 44-93, 635 nm fluorescence (AID 1108); conditions: small-molecule microarray binding, fluorescence 635 nm; higher = more signal;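 note: E7 fragment applied at 1 µg/mL in TBST for 1 h at 4 C; score combines spot fluorescence with its signal to noise ratio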
[2] = modulators of HCV replicon luciferase signal, primary screen, HCV replication inhibitor project, Huh7 cells, luciferase reporter (AID 1109); conditions: 48 h, higher = more signal;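 note: huh7 hepatoma cells harbouring a luciferase neomycin HCV replicon reporter; luciferase luminescence as measure of HCV replicon replication; test concentration not given here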
[3] = biological target: Left-right determination factor 2 (Homo sapiens) (UniProt O00292); test: LEFTY2 binders on small-molecule microarrays, primary screen, biochemical, small-molecule microarray, 635 nm fluorescence scan (AID 1110); conditions: LEFTY2 binding, higher = more signal
[4] = biological target: Calmodulin-1 (Homo sapiens) (UniProt P0DP23); test: CALM1 binders on microarrays, EGTA buffer, profiling panel, biochemical, small-molecule microarray, Cy5-labelled CALM1 (AID 1111); conditions: Cy5-CALM1 binding fluorescence, higher = more signal;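 note: labelled calmodulin applied in Tris saline Tween buffer holding calcium plus EGTA and DTT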
[5] = biological target: Calmodulin-1 (Homo sapiens) (UniProt P0DP23); test: calcium-bound CALM1 binders on microarrays, profiling panel, artefact control for SMM control-protein annotation, biochemical, small-molecule microarray, Cy5-labelled CALM1, plus calcium (AID 1112); conditions: Cy5-CALM1 binding fluorescence, higher = more signal;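 note: score merges spot fluorescence with signal to noise from triplicate slides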
[6] = small-molecule microarray binders of probe aWnt5a, primary screen, biochemical, biotinylated probe, 635/667 nm fluorescence (AID 1113); conditions: higher = more signal;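 note: score merges 667 nm fluorescence intensity with signal-to-noise per printed feature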
[7] = small-molecule microarray binders of probe aShh, primary screen, biochemical, biotinylated probe, 635/667 nm fluorescence (AID 1114); conditions: higher = more signal;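 note: probe is biotin-labelled aShh protein from a stem cell growth factor screen; measures binding of labelled protein to compounds printed on the slide; score merges feature fluorescence at 667 nm with signal-to-noise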
[8] = small-molecule microarray binders of probe aNog, primary screen, biochemical, biotinylated probe, 635/667 nm fluorescence (AID 1115); conditions: higher = more signal;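 note: probe is biotinylated aNog protein used at 0.15 µg/mL for 1 h at 4 C; z-score combines 667 nm fluorescence of each spot with its signal to noise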
[9] = biological target: Torsin-1A-interacting protein 1 (Homo sapiens) (UniProt Q5JTV8); test: LAP1 binders from COS7 cell lysate, primary screen, small-molecule microarray, 635/667 nm fluorescence (AID 1116); conditions: COS7-hLAP1 lysate binding, 635 nm fluorescence, higher = more signal
[10] = biological target: Alpha-bungarotoxin (Bungarus multicinctus) (UniProt P60615); test: alpha-bungarotoxin binders on microarray, profiling panel, artefact control for SMM control protein annotation, biochemical, small-molecule microarray, Alexa647 label, 635/667 nm fluorescence (AID 1117); conditions: alpha-BTX-A647 binding fluorescence, higher = more signal
Albumin (Bos taurus) = Albumin (Bos taurus) (UniProt P02769); test: bovine serum albumin binders on microarray, profiling panel, artefact control for SMM control protein annotation, biochemical, small-molecule microarray, Alexa647 label, 635/667 nm fluorescence (AID 1118); conditions: BSA-A647 binding, fluorescence 635 nm, higher = more signal;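 note: score merges 667 nm emission intensity and signal-to-noise per printed compound spot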
[11] = small-molecule microarray binders of probe aXIP, primary screen, biochemical, NeuroSMM set, 635/667 nm fluorescence (AID 1119); conditions: higher = more signal, called active from +8 up or from −8 down;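 note: probe is the protein aXip251-270 applied at 1 µg/mL to compound-printed slides; binding of probe to printed compounds measured as 667 nm fluorescence plus signal to noise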
[12] = small-molecule binders of probe aNOTCH3, primary screen, biochemical, small-molecule microarray, 635/667 nm fluorescence (AID 1120); conditions: higher = more signal;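 note: probe is a biotin-tagged antibody raised against NOTCH3 rather than NOTCH3 protein; score merges spot fluorescence near 667 nm with spot signal to noise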
[13] = small-molecule binders of probe aNOTCH2, primary screen, biochemical, small-molecule microarray, 635/667 nm fluorescence (AID 1121); conditions: higher = more signal;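 note: score merges feature fluorescence read at 667 nm with its signal to noise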
[14] = biological target: Carbonic anhydrase 2 (Homo sapiens) (UniProt P00918); test: CAII small-molecule binders, profiling panel, biochemical, small-molecule microarray, Alexa647-labelled CAII (AID 1122); conditions: CAII-A647 binding fluorescence, higher = more signal
[15] = COS7 lysate on small-molecule microarray, probe aHis, 635 nm (AID 1123); conditions: COS7 cell lysate, fluorescence, higher = more signal;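 note: z-score combines 667nm fluorescence intensity with signal-to-noise per printed compound spot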
[16] = compound binding in COS7 lysate, probe aLAP1, primary screen, cell lysate, small-molecule microarray (AID 1124); conditions: probe aLAP1, fluorescence, higher = more signal;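 note: lysate comes from COS7 cells expressing LAP1 and is applied at 0.3 µg/mL; score merges spot fluorescence near 667 nm with signal-to-noise over triplicate slides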
Sam68 (KHDRBS1) = test: Sam68 small-molecule binders, primary screen, biochemical, small-molecule microarray, 635 nm fluorescence (AID 1125); conditions: small-molecule microarray binding, higher = more signal;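 note: score merges 667 nm channel intensity with signal to noise over triplicate slides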
[17] = test system: Chordin-like protein 2 (CHRDL2); test: CHRDL2 small-molecule binders, primary screen, biochemical, small-molecule microarray, 635 nm fluorescence (AID 1126); conditions: small-molecule microarray binding, fluorescence 635 nm; higher = more signal;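 note: printed compound slides probed with Chrdl2 protein at 4 µg/mL for 1 h at 4 C; score merges 667 nm emission intensity with signal to noise over three replicate slides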
[18] = biological target: Concanavalin-A (Canavalia ensiformis) (UniProt P02866); test: ConA small-molecule binders, primary screen, artefact control for SMM control protein annotation, biochemical, small-molecule microarray, Alexa647 label, 635 nm (AID 1127); conditions: ConA-A647 binding fluorescence, higher = more signal;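 note: z combines 667 nm emission intensity with signal-to-noise across three replicate slides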
Chain of Concanavalin-A (Canavalia ensiformis) (P02866 whole entry, looked up): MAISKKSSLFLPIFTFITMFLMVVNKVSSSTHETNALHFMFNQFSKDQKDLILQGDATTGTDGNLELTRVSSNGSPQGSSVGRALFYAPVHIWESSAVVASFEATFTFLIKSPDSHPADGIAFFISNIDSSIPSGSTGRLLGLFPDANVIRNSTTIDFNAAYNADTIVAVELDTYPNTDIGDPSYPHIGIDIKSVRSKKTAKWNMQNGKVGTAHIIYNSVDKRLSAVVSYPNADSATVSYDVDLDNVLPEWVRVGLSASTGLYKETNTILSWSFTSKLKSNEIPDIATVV

Chain of Alpha-bungarotoxin (Bungarus multicinctus) (P60615 whole entry, looked up): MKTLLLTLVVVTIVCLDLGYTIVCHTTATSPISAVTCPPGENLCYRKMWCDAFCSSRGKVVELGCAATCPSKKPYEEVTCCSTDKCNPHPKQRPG
Chain of Torsin-1A-interacting protein 1 (Homo sapiens) (Q5JTV8 whole entry, looked up): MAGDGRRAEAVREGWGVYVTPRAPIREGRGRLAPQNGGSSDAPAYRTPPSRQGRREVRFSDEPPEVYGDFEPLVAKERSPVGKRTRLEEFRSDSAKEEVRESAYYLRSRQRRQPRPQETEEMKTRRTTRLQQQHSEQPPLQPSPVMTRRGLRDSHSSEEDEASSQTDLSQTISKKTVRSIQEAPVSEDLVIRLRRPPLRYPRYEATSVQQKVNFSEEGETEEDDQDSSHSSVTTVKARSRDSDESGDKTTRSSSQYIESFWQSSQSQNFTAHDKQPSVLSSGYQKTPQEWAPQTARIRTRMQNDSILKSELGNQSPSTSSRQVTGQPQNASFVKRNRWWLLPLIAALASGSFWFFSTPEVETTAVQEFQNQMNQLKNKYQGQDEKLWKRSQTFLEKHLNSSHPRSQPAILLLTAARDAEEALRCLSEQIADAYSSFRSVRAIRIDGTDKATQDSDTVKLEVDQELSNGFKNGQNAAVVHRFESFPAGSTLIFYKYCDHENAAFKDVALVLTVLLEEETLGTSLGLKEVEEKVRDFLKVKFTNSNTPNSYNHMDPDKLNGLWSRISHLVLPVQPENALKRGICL
Chain of Left-right determination factor 2 (Homo sapiens) (O00292 whole entry, looked up): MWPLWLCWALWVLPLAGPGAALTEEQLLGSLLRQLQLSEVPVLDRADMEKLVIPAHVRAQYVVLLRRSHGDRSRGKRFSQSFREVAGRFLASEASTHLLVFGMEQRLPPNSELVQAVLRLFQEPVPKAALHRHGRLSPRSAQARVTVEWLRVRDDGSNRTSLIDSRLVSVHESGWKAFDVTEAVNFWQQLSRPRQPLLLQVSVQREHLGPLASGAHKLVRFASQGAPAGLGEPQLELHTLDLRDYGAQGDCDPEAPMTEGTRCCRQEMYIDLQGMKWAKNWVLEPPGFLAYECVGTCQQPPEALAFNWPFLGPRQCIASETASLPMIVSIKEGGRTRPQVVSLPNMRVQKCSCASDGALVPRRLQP
Chain of Albumin (Bos taurus) (P02769 whole entry, looked up): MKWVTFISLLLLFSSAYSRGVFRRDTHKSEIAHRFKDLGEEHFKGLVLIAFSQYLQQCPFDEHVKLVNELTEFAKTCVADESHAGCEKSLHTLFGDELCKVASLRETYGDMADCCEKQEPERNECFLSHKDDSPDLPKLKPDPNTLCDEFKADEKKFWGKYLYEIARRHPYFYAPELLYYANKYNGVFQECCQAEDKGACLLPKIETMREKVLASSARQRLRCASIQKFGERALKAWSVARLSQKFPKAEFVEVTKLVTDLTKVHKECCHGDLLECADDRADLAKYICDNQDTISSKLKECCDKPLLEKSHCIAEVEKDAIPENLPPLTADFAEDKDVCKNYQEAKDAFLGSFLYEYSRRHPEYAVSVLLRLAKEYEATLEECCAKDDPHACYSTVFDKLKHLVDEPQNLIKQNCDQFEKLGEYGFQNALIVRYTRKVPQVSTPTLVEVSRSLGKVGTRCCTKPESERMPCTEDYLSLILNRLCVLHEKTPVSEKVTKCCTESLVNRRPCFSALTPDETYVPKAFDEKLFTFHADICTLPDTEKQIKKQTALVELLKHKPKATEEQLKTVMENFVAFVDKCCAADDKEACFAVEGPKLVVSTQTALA

Row | SMILES | composite z-score [1] | z-score [2] | composite z-score [3] | composite z-score [4] | composite z-score [5] | composite z-score [6] | composite z-score [7] | composite z-score [8] | composite z-score [9] | composite z-score [10] | composite z-score (Albumin (Bos taurus)) | composite Z-score [11] | composite z-score [12] | composite z-score [13] | composite z-score [14] | composite z-score [15] | composite z-score [16] | composite z-score (Sam68 (KHDRBS1)) | composite z-score [17] | composite z-score [18]
1 | CCCNC(=O)OC[C@H]1O[C@H](CCON=C(C)C)C=C[C@@H]1Oc1ccc(OC)cc1 | -0.599 | -1.12 | -0.143 | 0.608 | 0.304 | -0.0887 | -0.282 | -0.0927 | 0.587 | -0.132 | 0.317 | -0.0154 (inactive) | 0.154 | -0.0877 | 0.0464 | 0.857 | -0.384 | -0.209 | -0.186 | 0.853
2 | CCOC(=O)[C@H](Cc1ccccc1)NC(=O)CCC1CC(OC(=O)NCc2ccc3c(c2)OCO3)CC2(CCCC(COC(=O)NCCc3ccccc3OC)O2)O1 (stereo not given in full) | 1.39 | -1.11 | 0.816 | 0.627 | 0.157 | -0.0944 | -0.0471 | -0.0125 | 0.775 | 1.11 | 0.485 | -0.344 (inactive) | 0.0225 | -0.184 | 0.253 | 1.05 | -0.0407 | 1.29 | 1.06 | 1.1
3 | CC(C)CON=C1C[C@@H](O)[C@@H](O)[C@@H]2[C@@H]3C(=O)N(C(C)(C)C)C(=O)[C@@H]3CC[C@H]12 | 1.05 | -0.451 | -0.23 | -0.302 | 0.412 | -0.124 | -0.262 | 0.0589 | 0.274 | 1.5 | -0.135 | 0.3 (inactive) | 0.0039 | -0.124 | 0.11 | 1.36 | 0.057 | 1.01 | 0.297 | -1.23
4 | C[C@@H](c1ccccc1)N1C(=O)[C@H]2[C@H]3[C@H](O)[C@H](O)CC(=NO[C@@H]4O[C@H](CO)[C@@H](O)[C@H](O)[C@H]4O)[C@H]3CC[C@H]2C1=O | 0.668 | -0.087 | 0.414 | -0.222 | -0.461 | -0.196 | 0.147 | -0.206 | 0.163 | 0.556 | 0.0673 | -0.154 (inactive) | 0.0259 | 0.012 | -0.0193 | 0.0007 | 0.554 | 0.648 | 0.373 | 0.44
5 | CCOC(=O)NN=C1C[C@@H](O)[C@@H](O)[C@@H]2[C@@H]3C(=O)N(Cc4ccccc4)C(=O)[C@@H]3CC[C@H]12 | -0.0228 | 0.47 | 0.545 | 0.903 | -0.677 | -0.0529 | -0.0626 | -0.158 | -0.273 | 0.405 | -0.182 | -0.374 (inactive) | -0.183 | -0.174 | 0.542 | 0.307 | -0.4 | -0.0882 | 0.194 | 1.12
6 | CO[C@H]1COC(=O)[C@@H](C)COC(=O)[C@H](C)NC(=O)CC=C[C@H]1C | -0.328 | -0.399 | 1.28 | -0.451 | -1.98 | -0.178 | -0.243 | -0.379 | -0.15 | -0.354 | -0.859 | 0.111 (inactive) | -0.038 | -0.0907 | -0.328 | -0.866 | -0.225 | 0.486 | 1.27 | -0.99
7 | CC(C)CCN1CCc2nc(COc3ccccc3)c3c(c2C1)CO[C@@H](C)C3 | 0.25 | 0.911 | 0.0637 | 0.683 | 0.0677 | -0.118 | 0.0796 | 0.15 | 0.686 | 0.221 | 0.536 | 0.354 (inactive) | -0.0343 | -0.0797 | 0.319 | 0.965 | 0.378 | 0.0676 | 0.119 | 0.432
8 | O=C1CCCC(C2=CCCCC2=O)C1 (stereo not given) | -0.281 | -0.293 | 0.524 | -0.732 | -1.38 | -0.0548 | 0.116 | -0.14 | 0.086 | -0.19 | -0.599 | 0.675 (inactive) | 0.152 | -0.112 | -0.139 | 0.0016 | 0.0781 | -0.532 | 1.06 | -0.719
9 | COC(=O)CC=C[C@@H](C)[C@@H](C=NOC[C@H]1O[C@H](c2ccccc2)C=C[C@@H]1Oc1ccc(OC)cc1)NS(=O)(=O)c1ccc(C)cc1 | -1.1 | -0.787 | -0.233 | -1.07 | -0.467 | -0.147 | -0.112 | -0.181 | -0.306 | -0.183 | -0.453 | -0.769 (inactive) | -0.196 | -0.138 | -0.648 | -0.588 | -0.689 | -1.18 | 0.156 | -2.02
10 | COc1ccc(COC(=O)NN=C2C[C@@H](O)[C@@H](O)[C@@H]3[C@@H]4C(=O)N(C5CCCCC5)C(=O)[C@@H]4CC[C@H]23)cc1 | -0.605 | -2.37 | -0.877 | 0.979 | -0.0278 | -0.243 | -0.315 | 0.051 | 1.03 | 0.161 | 0.213 | 1.22 (inactive) | -0.365 | -0.28 | 0.262 | -0.0294 | -0.222 | -0.331 | -0.275 | -1.14
11 | C#CCCCON=C1C[C@@H](O)[C@@H](O)[C@@H]2[C@@H]3C(=O)N(C(C)(C)C)C(=O)[C@@H]3CC[C@H]12 | -0.149 | -0.134 | -0.0304 | -0.245 | -0.0493 | 0.0926 | -0.154 | -0.0675 | -0.0059 | 1.27 | 0.725 | -0.483 (inactive) | 0.0306 | -0.0272 | -0.466 | 0.126 | 0.0192 | -0.454 | 0.557 | -0.482
12 | CC(CCN1CCCc2nc(C)c(C)cc21)=NO[C@@H](C)c1cc(-c2c(C)cc(C)cc2C)no1 | 0.788 | -0.414 | 0.231 | 0.446 | -0.17 | -0.101 | 0.0952 | 0.173 | 0.601 | 0.494 | 0.177 | 0.121 (inactive) | 0.0789 | -0.0668 | 0.0276 | 0.517 | 0.138 | 1.04 | 0.9 | 0.778
13 | C[C@@H](c1ccccc1)N1C(=O)[C@H]2[C@H]3[C@H](O)[C@H](O)CC(=O)[C@H]3CC[C@H]2C1=O | 0.295 | -0.127 | 0.461 | 0.364 | -0.255 | -0.154 | -0.206 | -0.026 | -0.0326 | -0.0931 | 0.587 | -0.0023 (inactive) | -0.367 | -0.226 | -0.125 | 0.241 | 0.567 | 0.626 | 0.747 | 0.336
14 | COc1cccc([C@H]2Oc3ccc(OC)cc3C(=NOC[C@@H](O)[C@H]3O[C@@H]4OC(C)(C)O[C@@H]4[C@H]3O)[C@@H]2O)c1 | 0.0743 | 4.33 | 0.583 | -0.284 | -0.273 | -0.139 | -0.304 | -0.409 | 0.64 | -0.106 | 0.891 | -0.563 (inactive) | 0.0831 | -0.139 | -0.149 | 0.48 | 0.248 | 0.706 | 0.461 | 0.532
15 | C[n+]1ccc(-c2ccc(CO)cc2)cc1 | -1.04 | -0.0613 | 0.616 | 0.468 | 0.607 | -0.117 | -0.0709 | -0.329 | 0.724 | 3.86 | -0.619 | 2.7 (inactive) | -0.0377 | -0.157 | 0.68 | -0.702 | 0.372 | 0.364 | 1.54 | 1.11
16 | CCOC(=O)NN=C1C[C@@H](O)[C@@H](O)[C@@H]2[C@@H]3C(=O)N(c4cccc(Oc5ccccc5)c4)C(=O)[C@@H]3CC[C@@H]12 | -0.269 | -0.912 | 0.144 | -0.0069 | -0.434 | -0.0165 | -0.32 | -0.444 | -0.127 | 1.32 | 0.736 | -0.147 (inactive) | -0.152 | -0.167 | 0.58 | 0.263 | 0.142 | -0.114 | -0.0646 | -0.245

— PubChem BioAssay
